Measured values as given in PubChem BioAssay AID1159580 (chemical genetic matrix, 2015).
“And” between values parts separate entries of the source, which are not always exact repeats. Identical values can stand only once. In all, about 5,500 compounds went through this assay and about 2,000 (36%) were called active. About 18% were inconclusive and are not listed. Cut-off read from the data, not from the text of the source: active = normalized growth mostly below about 0.91 (no sharp cut-off); inconclusive = no clear call, values can overlap the other calls; inactive = mostly above about 0.92. Some of the results follow.

Test: chemical genetic growth profiling, strain panel (AID 1159580);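 note: tested at 20 µM; growth read once vehicle control cultures reached saturation at 30 °C; 1 = growth at the plate median or of vehicle wells; lower values mean less growth of the strain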
Conditions: S. cerevisiae deletion strains, growth OD

Measured: normalized growth

Cc1cc(C)cc(OCC2CNC(=O)O2)c1 (stereo unspecified)
inactive: locus YAL013W, strain DEP1, active compounds read low 1.01 | locus YAL021C, strain ccr4, active compounds read low 0.995 | locus YAL026C, strain drs2, active compounds read low 0.977 | locus YAL030W, strain snc1, active compounds read low 0.984 | locus YBL061C, strain skt5, active compounds read low 0.97 | locus YBR009C, strain hhf1, active compounds read low 0.985 | locus YBR021W, strain FUR4, active compounds read low 1.02 | locus YBR023C, strain chs3, active compounds read low 0.972 | locus YBR171W, strain sec66, active compounds read low 0.963 | locus YBR229C, strain ROT2, active compounds read low 1 | locus YBR231C, strain swc5, active compounds read low 0.992 | locus YBR279W, strain paf1, active compounds read low 0.969 | locus YCL011C, strain gbp2, active compounds read low 0.977 | locus YCL016C, strain dcc1, active compounds read low 0.979 | locus YCL029C, strain bik1, active compounds read low 1.01 | locus YCL061C, strain MRC1, active compounds read low 0.973 | locus YCL069W, strain vba3, active compounds read low 0.975 | locus YCR088W, strain abp1, active compounds read low 0.977 | locus YDL005C, strain med2, active compounds read low 0.97 | locus YDL035C, strain GPR1, active compounds read low 1.02 | locus YDL040C, strain nat1, active compounds read low 0.972 | locus YDL074C, strain BRE1, active compounds read low 1.03 | locus YDL101C, strain DUN1, active compounds read low 1.02 | locus YDL134C, strain PPH21, active compounds read low 1.02 | locus YDL185W, strain tfp1, active compounds read low 1.02 | locus YDL192W, strain arf1, active compounds read low 1.01 | locus YDR001C, strain nth1, active compounds read low 0.979 | locus YDR069C, strain doa4, active compounds read low 0.986 | locus YDR101C, strain arx1, active compounds read low 1.01 | locus YDR137W, strain rgp1, active compounds read low 0.92 | locus YDR150W, strain NUM1, active compounds read low 1.02 | locus YDR159W, strain sac3, active compounds read low 0.986 | locus YDR162C, strain NBP2, active compounds read low 1.03 | locus YDR195W, strain ref2 0.97 | locus YDR297W, strain sur2, active compounds read low 0.976 | locus YDR318W, strain mcm21, active compounds read low 1.02 | locus YDR334W, strain swr1, active compounds read low 0.966 | locus YDR335W, strain msn5, active compounds read low 0.971 | locus YDR388W, active compounds read low 1.01 | locus YDR392W, strain spt3, active compounds read low 0.983 | locus YDR502C, strain sam2, active compounds read low 1.02 | locus YEL003W, strain gim4, active compounds read low 0.981 | locus YEL037C, strain rad23, active compounds read low 0.979 | locus YEL061C, strain CIN8 (second series), active compounds read low 0.966 | locus YEL061C, strain CIN8, active compounds read low 1 | locus YER015W, strain faa2, active compounds read low 0.982 | locus YER016W, strain bim1, active compounds read low 0.983 | locus YER110C, active compounds read low 1.01 | locus YER111C, strain swi4, active compounds read low 0.971 | locus YER155C, strain BEM2 (second series), active compounds read low 0.972 | locus YER155C, strain BEM2, active compounds read low 1.02 | locus YER167W, strain BCK2, active compounds read low 1.02 | locus YGL078C, strain dbp3, active compounds read low 1.01 | locus YGL086W, strain mad1, active compounds read low 1.01 | locus YGL167C, strain pmr1, active compounds read low 0.971 | locus YGL173C, strain kem1, active compounds read low 0.966 | locus YGL227W, strain vid30, active compounds read low 0.972 | locus YGL240W, strain doc1, active compounds read low 0.976 | locus YGL248W, strain PDE1, active compounds read low 1.01 | locus YGL253W, strain hxk2, active compounds read low 0.97 | locus YGR078C, strain PAC10, active compounds read low 1.01 | locus YGR135W, strain pre9, active compounds read low 0.998 | locus YGR229C, strain SMI1, active compounds read low 1.02 | locus YGR252W, strain gcn5, active compounds read low 1 | locus YHR013C, strain ard1, active compounds read low 0.928 | locus YHR027C, strain rpn1, active compounds read low 0.964 | locus YHR030C, strain SLT2, active compounds read low 1.01 and 1.04 | locus YHR079C, strain IRE1 (second series), active compounds read low 1.02 | locus YHR079C, strain IRE1, active compounds read low 1.05 | locus YHR094C, strain hxt1, active compounds read low 1.02 | locus YHR129C, strain ARP1, active compounds read low 1.02 | locus YHR142W, strain chs7, active compounds read low 0.968 | locus YHR200W, strain rpn10, active compounds read low 1.02 | locus YIL066C, strain RNR3, active compounds read low 1.02 | locus YIL073C, strain SPO22, active compounds read low 1.03 | locus YIL125W, strain kgd1, active compounds read low 1.01 | locus YIR030C, strain dcg1, active compounds read low 1.02 | locus YJL092W, strain hpr5, active compounds read low 0.972 | locus YJL095W, strain BCK1 (second series), active compounds read low 0.971 | locus YJL095W, strain BCK1, active compounds read low 1.01 and 1.02 | locus YJL115W, strain asf1, active compounds read low 0.965 | locus YJL129C, strain trk1, active compounds read low 0.974 | locus YJL134W, strain LCB3, active compounds read low 1.02 | locus YJL154C, strain vps35, active compounds read low 0.973 | locus YJL164C, strain tpk1, active compounds read low 0.98 | locus YJL166W, strain qcr8, active compounds read low 0.981 | locus YJL168C, strain set2, active compounds read low 1.02 | locus YJL187C, strain SWE1 (second series), active compounds read low 1.01 | locus YJL187C, strain SWE1, active compounds read low 0.982 | locus YJR043C, strain POL32, active compounds read low 1.02 | locus YJR066W, strain TOR1, active compounds read low 0.99
